# Assay results: PubChem BioAssay (Tox21)
# Unmarked numbers belong to inactive results. Results filed as inconclusive are left out. A call without a number means that no potency is given here. Active and inactive are the calls of the source. Unless noted, calls come from the whole dose curve; as a rule, active = well fitted curve in the direction sought with a large enough effect in the repeat runs; inconclusive = weak or mixed curves; inactive = no such curve, though single readings can be large; an effect the other way counts as inactive or inconclusive.
# How the values were obtained:
# [1] = A CellTox Green Cytotoxicity Assay to monitor cytotoxicity in HepG2 cells - 0 hour (AID 1224882); note: nearly all actives have a fitted effect of over 35% in size
# Method in brief: (§1)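 Fluorescent DNA-binding dye, 600 HepG2 cells/well, 5 h preincubation then compound in DMSO; same plates read at 0–40 h, 37 C.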
# [2] = A CellTox Green Cytotoxicity Assay to monitor cytotoxicity in HepG2 cells - 32 hour (AID 1224883); note: nearly all actives have a fitted effect of over 50% in size; note: potency is the fitted concentration of half-maximal effect
# Method in brief: as §1
# [3] = A CellTox Green Cytotoxicity Assay to monitor cytotoxicity in HEK293 cells - 8 hour (AID 1224884); note: nearly all actives have a fitted effect of over 35% in size
# Method in brief: (§2)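 Homogeneous no-lysis format: HEK293 cell suspension mixed with CellTox Green reagent, seeded, incubated 5 h at 37 C/5% CO2, then dosed by pintool with compound in DMSO.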
# [4] = qHTS RealTime-Glo MT Cell Viability Assay in HEK293 cells - 24 hour (AID 1224886); note: nearly all actives have a fitted effect of over 50% in size; note: potency is the fitted concentration of half-maximal effect
# Method in brief: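 Tox21 10K qHTS, HEK293, 600 cells/well, RealTime-Glo reagent co-dispensed with cells; 5 h preincubation, compound by pintool, 37 C, luminescence at 0–40 h.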
# [5] = qHTS RealTime-Glo MT Cell Viability Assay in HEK293 cells - 8 hour (AID 1224887); note: nearly all actives have a fitted effect of over 50% in size; note: potency is the fitted concentration of half-maximal effect
# Method in brief: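 Measured as luminescence from the same continuously cultured HEK293 wells at successive time points (0, 8, 16, 24, 32, 40 h) after compound addition. Reagent present from seeding; dosing at 5 h; incubation 37 C.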
# [6] = A CellTox Green Cytotoxicity Assay to monitor cytotoxicity in HEK293 cells - 16 hour (AID 1224888); note: nearly all actives have a fitted effect of over 35% in size
# Method in brief: as §2
# [7] = qHTS RealTime-Glo MT Cell Viability Assay in HepG2 cells - 0 hour (AID 1224889); note: nearly all actives have a fitted effect of over 50% in size; note: potency is the fitted concentration of half-maximal effect
# Method in brief: (§3)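 Cells + NanoLuc/prosubstrate dispensed (600 cells/well) → 5 h at 37 C/5% CO2 → compounds in DMSO transferred → 40 h incubation at 37 C, luminescence read at 0, 8, 16, 24, 32, 40 h.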
# [8] = A CellTox Green Cytotoxicity Assay to monitor cytotoxicity in HepG2 cells - 8 hour (AID 1224890); note: nearly all actives have a fitted effect of over 45% in size
# Method in brief: as §1
# [9] = qHTS assay to identify small molecule antagonists of the estrogen receptor alpha (ER-alpha) signaling pathway using the BG1 cell line in the presence of 0.1 nM 17-beta-estradiol - cell viability counter screen (AID 1259241); note: nearly all actives have a fitted effect of over 40% in size; note: potency is the fitted concentration of half-maximal effect
# Method in brief: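 Cytotoxicity counter-screen: live-cell protease activity measured by fluorescence (30 min reagent step) in the same wells. Cells were VM7Luc4E2 with endogenous ER-alpha and ERE-driven luciferase, treated 22 hr at 37C alongside 0.1 nM 17beta-estradiol final.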
# [10] = qHTS assay to identify small molecule antagonists of the androgen receptor (AR) signaling pathway using the MDA cell line in the presence of 0.5 nM R1881 - cell viability counter screen (AID 1259242); note: nearly all actives have a fitted effect of over 45% in size
# Method in brief: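 Human breast carcinoma MDA-kb2 cells, cultured without CO2, receive compounds alongside 0.5 nM (final) R1881 agonist. After 16 hr at 37C, viability is taken as live-cell protease signal.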
# [11] = biological target: Estrogen receptor (Homo sapiens) (UniProt P03372); experiment: qHTS assay to identify small molecule antagonists of the estrogen receptor alpha (ER-alpha) signaling pathway using the BG1 cell line in the presence of 0.1 nM 17-beta-estradiol (AID 1259244); note: nearly all actives have a fitted effect of over 50% in size; note: potency is the fitted concentration of half-maximal effect
# Estrogen receptor (Homo sapiens), sequence (P03372 whole entry, looked up): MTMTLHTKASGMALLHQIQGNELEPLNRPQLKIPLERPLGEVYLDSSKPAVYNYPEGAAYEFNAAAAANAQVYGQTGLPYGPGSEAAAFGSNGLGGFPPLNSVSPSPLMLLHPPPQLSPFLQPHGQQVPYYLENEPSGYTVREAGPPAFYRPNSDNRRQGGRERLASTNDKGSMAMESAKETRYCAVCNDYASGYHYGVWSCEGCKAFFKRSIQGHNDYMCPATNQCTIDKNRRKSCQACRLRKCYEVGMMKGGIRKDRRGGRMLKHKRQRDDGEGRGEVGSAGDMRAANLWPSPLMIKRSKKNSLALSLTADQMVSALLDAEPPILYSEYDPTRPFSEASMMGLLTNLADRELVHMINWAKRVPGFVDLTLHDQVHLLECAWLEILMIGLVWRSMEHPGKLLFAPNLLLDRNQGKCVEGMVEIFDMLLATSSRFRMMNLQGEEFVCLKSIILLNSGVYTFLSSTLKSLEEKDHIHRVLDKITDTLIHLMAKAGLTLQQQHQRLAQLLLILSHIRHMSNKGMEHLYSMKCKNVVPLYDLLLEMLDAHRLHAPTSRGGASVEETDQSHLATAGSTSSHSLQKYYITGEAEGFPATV
# Method in brief: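 Seeding of stripped-serum-adapted VM7Luc4E2 cells, 24 h attachment, compound transfer, then 0.1 nM final 17beta-estradiol; after 22 h incubation, ONE-Glo reagent and luminescence reading.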
# [12] = qHTS assay to identify small molecule HDAC inhibitors (AID 1259364); note: potency is the fitted concentration of half-maximal effect;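 note: wild-type HCT-116 cells with endogenous class I/II HDAC activity; nearly all actives have a fitted effect of over 45% in size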
# Method in brief: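 After a 2 hr compound incubation (37C, 5% CO2), HCT-116 cells seeded at 1,500/well the day before received HDAC-Glo reagent; signal read as luminescence after 30 min at room temperature.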
# [13] = qHTS assay to identify small molecule HDAC inhibitors - cell viability counter screen (AID 1259365); note: nearly all actives have a fitted effect of over 50% in size; note: potency is the fitted concentration of half-maximal effect
# Method in brief: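 CellTiter-Glo luminescence (30 min, room temperature) reported viability after a 2 h compound exposure at 37 C. Cells: wild-type HCT-116, 1,500 per well, seeded the night before.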
# [14] = qHTS assay to identify small molecule agonists of the sonic hedgehog signaling (Shh) pathway - cell viability counter screen (AID 1259366); note: nearly all actives have a fitted effect of over 50% in size; note: potency is the fitted concentration of half-maximal effect
# Method in brief: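 Cytotoxicity counter screen: CellTiter-Fluor reagent added after 23 h compound exposure, then 1 h at 37C and fluorescence read. Cells were 3T3 Gli1-Luc, seeded 2,000 per well and dosed 4 h post-plating.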
# [15] = qHTS assay to identify small molecule antagonists of the sonic hedgehog signaling (Shh) pathway - cell viability counter screen (AID 1259367); note: nearly all actives have a fitted effect of over 55% in size
# Method in brief: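 Conditioned medium drove Shh signaling in 3T3 Gli1-Luc cells exposed to compounds at 37C and 5% CO2. Viability was determined from CellTiter-Fluor fluorescence, with reagent incubated 1 hr after 23 hr of treatment.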
# [16] = qHTS assay to identify small molecule agonists of the sonic hedgehog signaling (Shh) pathway (AID 1259368; calls by dose curve;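 note: NIH/3T3-derived 3T3Gli1-Luc cells carrying a stable Gli1-driven firefly luciferase reporter; series mostly up to about 92 µM; nearly all actives have a fitted effect of over 15% in size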)
# Method in brief: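 Stable NIH/3T3 Gli1-Luc reporter clone; 24 hr cpd exposure after a 4 hr settling period; luminescence endpoint.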
# [17] = qHTS assay to identify small molecule antagonists of the sonic hedgehog signaling (Shh) pathway (AID 1259369; calls by dose curve; note: nearly all actives have a fitted effect of over 45% in size)
# Method in brief: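 Gli1 transcriptional reporter (firefly Luc) in NIH/3T3 background, conditioned-medium activated. 24hr exposure, luminescence endpoint.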
# [18] = qHTS RealTime-Glo MT Cell Viability Assay in HepG2 cells - 16 hour (AID 1224885); note: nearly all actives have a fitted effect of over 50% in size
# Method in brief: as §3
# [19] = qHTS assay to identify small molecule phospholipidosis (PLD) inducers (AID 1259344; active = well fitted curve in the direction sought with a large enough effect; an effect the other way counts as inactive or inconclusive)
# Method in brief: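 After 4 h attachment on collagen I, HepG2 cells were dosed with compound alongside LipidTOX Red, kept 24 h at 37 C, fixed, and imaged for lamellar phospholipid pits.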
SMILES,Potency [1],Potency [2],Potency [3],Potency [4],Potency [5],Potency [6],Potency [7],Potency [8],Potency [9],Potency [10],Potency [11],Potency [12],Potency [13],Potency [14],Potency [15],outcome [16],Potency [17],Potency [18],Potency [19]
O=C1CCC(=O)O1,inactive,inactive,inactive,inactive,inactive,inactive,inactive,inactive,inactive,inactive,inactive,inactive,inactive,inactive,inactive,inactive,inactive,–,–
Nc1ccc(N)c2c1C(=O)c1ccccc1C2=O,inactive,inactive,inactive,–,–,–,inactive,inactive,12.2 µM (active),–,–,21.7 µM (active),30.6 µM (active),21.7 µM (active),–,inactive,–,inactive,–
CN(C)c1ccc(CCO)cc1,inactive,inactive,inactive,–,inactive,inactive,inactive,inactive,inactive,inactive,inactive,inactive,inactive,inactive,inactive,inactive,–,inactive,–
COc1cc2c(cc1OC)C(C(C(=O)N(CCc1ccc(OC)c(OC)c1OC)CCc1ccc(OC)c(OC)c1OC)c1ccccc1)=NCC2 (centres undefined),inactive,inactive,inactive,3.38 µM (active),3.01 µM (active),inactive,inactive,inactive,inactive,inactive,–,inactive,inactive,–,–,inactive,–,–,inactive
CN(C)CCN(Cc1ccccc1)c1ccccn1,inactive,inactive,inactive,inactive,inactive,inactive,inactive,inactive,inactive,inactive,inactive,inactive,inactive,inactive,–,inactive,inactive,–,inactive
CCOC(=O)COC(=O)c1cc(Oc2ccc(C(F)(F)F)cc2Cl)ccc1[N+](=O)[O-],inactive,inactive,inactive,–,49 µM (active),inactive,inactive,inactive,inactive,inactive,–,inactive,inactive,inactive,inactive,inactive,–,inactive,–
COc1cc2nc(N3CCN(C(=O)C4COc5ccccc5O4)CC3)nc(N)c2cc1OC (centres undefined),inactive,23.9 µM (active),inactive,21.3 µM (active),–,inactive,10.7 µM (active),inactive,–,inactive,–,inactive,inactive,inactive,inactive,inactive,–,inactive,–
C=C(C)C(=O)OCCOCC,inactive,inactive,inactive,inactive,–,inactive,inactive,inactive,–,inactive,54.7 µM (active),inactive,inactive,inactive,inactive,inactive,–,inactive,–
